From the supplement of paper PMC6555819

Assays:
Test in all cases: PBM binding z-score (relative to random genomic background probes); higher = stronger binding; sequences stand for … in GC…GCGATTGACAGCGTAGAATGAAGG
[1] = system: FXR:RXRa (NR concentration 270 nM, RXRa partner concentration 90 nM)
Procedure, shortened: (§1)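 Ligand-free nuclear receptor dimers were applied to custom Agilent 4×180K protein-binding microarrays whose double-stranded probes carried direct-repeat seeds, single-nucleotide variants, half-site ablations and random human genomic background sequences in 34-nt variable regions. Incubation lasted 1 h. Binding z-scores were computed against the random background probes from regression-normalized fluorescence.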

[2] = system: LXRa:RXRa (NR concentration 270 nM, RXRa partner concentration 90 nM)
Procedure, shortened: as §1

[3] = system: LXRa homodimer (NR concentration 270 nM)
Procedure, shortened: as §1

[4] = system: LXRb:RXRa (NR concentration 270 nM, RXRa partner concentration 90 nM)
Procedure, shortened: as §1

[5] = system: LXRb homodimer (NR concentration 270 nM)
Procedure, shortened: as §1

[6] = system: PPARa:RXRa (NR concentration 270 nM, RXRa partner concentration 90 nM)
Procedure, shortened: as §1

[7] = system: PPARg:RXRa (NR concentration 180 nM, RXRa partner concentration 90 nM)
Procedure, shortened: as §1

[8] = system: PPARg:RXRa 270nM:90nM, anti-RXR (NR concentration 270 nM, RXRa partner concentration 90 nM)
Procedure, shortened: as §1

[9] = system: PPARg:RXRa 30nM:10nM, anti-RXR (NR concentration 30 nM, RXRa partner concentration 10 nM)
Procedure, shortened: as §1

[10] = system: PPARg:RXRa 90nM:30nM, anti-RXR (NR concentration 90 nM, RXRa partner concentration 30 nM)
Procedure, shortened: as §1

[11] = system: PPARg:RXRa DBDmut IVT, anti-RXR (DBD mutation: RXRa K156A/R161A, NR concentration 270 nM, RXRa partner concentration 90 nM)
Procedure, shortened: as §1

[12] = system: PPARg:RXRa IVT, anti-PPARg (NR concentration 270 nM, RXRa partner concentration 90 nM)
Procedure, shortened: as §1

[13] = system: PPARg DBDmut:RXRa IVT, anti-PPARg (DBD mutation: PPARg1 K132A/R137A, NR concentration 270 nM, RXRa partner concentration 90 nM)
Procedure, shortened: as §1

[14] = system: PPARg DBDmut IVT, anti-PPARg (DBD mutation: PPARg1 K132A/R137A, NR concentration 270 nM)
Procedure, shortened: as §1

[15] = system: PPARg homodimer (NR concentration 180 nM)
Procedure, shortened: as §1

[16] = system: PXR:RXRa (NR concentration 270 nM, RXRa partner concentration 90 nM)
Procedure, shortened: as §1

[17] = system: PXR homodimer (NR concentration 270 nM)
Procedure, shortened: as §1

[18] = system: RARa:RXR (NR concentration 270 nM, RXRa partner concentration 90 nM)
Procedure, shortened: as §1

[19] = system: RARa homodimer (NR concentration 270 nM)
Procedure, shortened: as §1

[20] = system: RARb:RXRa (NR concentration 270 nM, RXRa partner concentration 90 nM)
Procedure, shortened: as §1

Sequence	PBM binding z-score [1]	PBM binding z-score [2]	PBM binding z-score [3]	PBM binding z-score [4]	PBM binding z-score [5]	PBM binding z-score [6]	PBM binding z-score [7]	PBM binding z-score [8]	PBM binding z-score [9]	PBM binding z-score [10]	PBM binding z-score [11]	PBM binding z-score [12]	PBM binding z-score [13]	PBM binding z-score [14]	PBM binding z-score [15]	PBM binding z-score [16]	PBM binding z-score [17]	PBM binding z-score [18]	PBM binding z-score [19]	PBM binding z-score [20]
CCGCCTAGGTCAGGGCCAGTATAGGAGGAACGTT	1.6	1.11	-0.253	1.1	-0.93	2.15	0.674	0.881	-0.497	-0.0982	0.73	1.29	-1.13	-2.07	0.393	0.629	-0.663	1.47	-0.0818	3.43
GCTATTAGTTGAATGGGCAACCGAATGATTCTCG	-0.277	-0.309	-0.219	-0.351	-0.317	-0.737	0.129	-0.166	-0.146	0.0794	0.75	-0.332	-0.684	0.178	-0.436	-0.587	-0.28	-0.707	0.153	-0.226
TCATATAGGTTAATGCTAGGTGAAAGTCCGATCT	1.19	2.25	0.441	1.28	0.557	2.55	2.14	3.06	3.79	3.26	4.99	4.12	1.41	0.726	1.47	1.13	0.465	1.52	1.51	1.43
TCTTGTAGATCAAAGGTTAAGCAAGCCGAAGCCT	1.32	2.21	0.224	2.12	-0.28	5.08	8.51	8.42	9.42	9.87	2.3	4.26	1.03	0.316	0.998	2.14	-0.0892	3.34	-0.483	2.11
CAGCCTAGGTCAGGGCCAGTGTAGGAGGAACGTT	1.51	1.17	-0.646	0.424	-1.41	2.1	0.721	0.845	-0.701	-0.0334	1.13	1.58	-0.0989	-1.49	0.588	0.476	-0.524	1.01	-0.522	3.5
GCTCGGAGGACAAGGTCAGACCTTTGTCCGTAGA	2.03	2.52	-0.219	1.95	0.0255	3.08	1.88	2.61	-0.0164	1.74	-0.401	1.17	-0.273	-0.216	0.937	2.18	-0.193	2.61	-0.422	3.67
ATCTCTAGGTAAGACACAGTTCAGTGAAGAACGC	0.376	1.1	1.08	0.767	1.15	0.964	1.03	1.98	0.784	1.72	2.01	1.34	1.21	1.33	1.82	1.31	1.06	0.786	1.69	0.924
